An excerpt weighted towards active compounds, which were near 3.7% of everything screened.
Anthrax LF prot: anthrax lethal factor protease inhibition; P15917; multiplex microsphere protease cleavage assay, LF; inhibition, % at 10 µM; 360,000 tested, 0.12% active; AID 588501; note: plate controls were buffer without enzyme for full effect and enzyme alone for no effect
BoNT-F LC inh: blocks Botulinum neurotoxin F light chain protease; inhibition, % at 10 µM; 360,000 tested, 0.22% active; Multiplex microsphere protease cleavage assay, flow cytometry; in the data active = inhibition above about 35%, passing the limit was not always enough; inconclusive = no clear call, values can overlap the other calls; note: plate controls were buffer without enzyme for full effect and enzyme alone for no effect
BoNT-A LC inh2: blocks Botulinum neurotoxin A light chain protease; inhibition, % at 10 µM; AID 588499; multiplex microsphere protease substrate cleavage, flow cytometry; 360,000 tested, 0.17% active; note: plate controls were buffer without enzyme for full effect and enzyme alone for no effect
MazEF act: increases E. coli MazEF RNase cleavage of RNA; 350,000 tested, 0.32% active; P0AE70; AID 504720; FAM/BHQ RNA-DNA oligo cleavage fluorescence, 5 h; activation, % at 20 µM; in the data active = activation above about 50%
Target sequence (P0AE70 whole entry, looked up): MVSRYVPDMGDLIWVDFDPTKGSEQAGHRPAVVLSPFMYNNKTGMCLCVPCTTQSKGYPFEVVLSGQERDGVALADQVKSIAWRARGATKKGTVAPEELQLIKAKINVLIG
Bead autofluor: counter-screen for toxin protease inhibitors: compound fluorescence | compound autofluorescence counterscreen, microsphere flow cytometry; stronger effect = higher value | fluorescence intensity (concentration not given with the values) | 360,000 tested, 3.1% active | AID 624483; in the data active = fluorescence intensity above about 16000; inconclusive = no clear call, values can overlap the other calls
* marks the source's active call; other numbers are inactive results; ? = inconclusive; . = no result given. Cut-off read from the data, not from the text of the source, unless noted: active = inhibition above about 30%; inconclusive = no clear call, values can overlap the other calls; inactive = below that.

SMILES	Anthrax LF prot	BoNT-F LC inh	BoNT-A LC inh2	MazEF act	Bead autofluor
Cc1sc2ncn(CC(=O)NCC(=O)N(C)Cc3ccccc3)c(=O)c2c1C	-2	2	1	0	22315*
COc1cc(N2CCCC2)c(OC)cc1/C=C(/C#N)c1cccc(F)c1	-10	48*	5	-397	23531*
CC1(C)OC(=O)C(=NNc2ccc(Cl)cc2)C(=O)O1	-1	-7	-4	-1	22457*
CCN(CC)S(=O)(=O)c1ccc(F)c(C(=O)NCCC(C)C)c1	1	-2	?	3	17171*
Cc1ccc(NC(=O)Cn2nnc(C(=O)NCc3ccccc3)c2N)cc1C	0	-4	-3	-11	23778*
COc1ccc2ccccc2c1CN1CCN(Cc2ccccc2)CC1	-7	-6	-1	6	5884
c1ccc(-c2cn3c(n2)CCC3)cc1	-3	-6	0	-2	2699
COC(=O)c1c(-c2ccccc2)csc1N	-2	19	1	-12	?
CCOc1cccc2cc(C(=O)NCc3cccnc3)c(=O)oc12	-14	3	?	-5	22159*
O=C(Nc1cccc(Cl)c1)C1CCCN(S(=O)(=O)c2ccc(F)cc2)C1 (stereo not given)	0	-4	0	-1	20734*
Sc1oc(-c2ccccc2)cc1C=Nc1ccccc1	-4	-9	-2	-2	24473*
O=C(c1cc(-c2ccc3c(c2)OCO3)on1)N1CCOCC1	-1	-2	?	2	23477*
CCCOC1CCCN(C(=O)c2ccc3oc(C(C)C)nc3c2)C1 (stereo not given)	0	16	5	-2	4639
CCN(CC)S(=O)(=O)N1CCC(C(=O)NC2CCCc3ccccc32)CC1 (stereo not given)	0	6	5	-7	20617*
COc1cc(-c2nn3c(-c4ccccc4)nnc3s2)cc(OC)c1OC	.	.	.	3	.
CC1(C)CC(=O)c2sc(NC(=O)C3CC3)nc2C1	-4	-6	0	1	5400
O=c1[nH]c2ccccc2nc1/C=C/c1ccccc1	12	2	16	-6	4647
CCn1cc(CN2CCC(C(=O)Nc3ccc(Oc4cccnc4)cc3)CC2)cn1	-3	-1	-3	-1	5059
Cn1ccnc1Sc1nnnn1-c1ccccc1	0	-3	-1	4	20712*
CC1C(=NO)C(C)C(c2ccccc2)NC1c1ccccc1 (stereo not given)	-1	-2	?	-3	22855*
COc1cc(/C=C\C(=O)NCc2ccc3c(c2)cc(C)n3C)cc(OC)c1OC	-80	-120	68*	-2	2962
Cc1nc(NC(=O)/C=C/c2ccc(Cl)cc2Cl)sc1C(=O)N(C)C	-1	-4	0	79*	2415
CC1CCCN(c2nc3nonc3nc2N2CCCC(C)C2)C1 (stereo not given)	-6	3	-1	5	2918
COc1ccc(C(CNC(=O)c2cccc(NS(=O)(=O)c3ccccc3)c2)N2CCCC2)cc1 (stereo not given)	-5	4	-4	0	6451
Cc1ccc(-c2cn(S(=O)(=O)c3ccc(C)cc3)nc2N)cc1	0	-5	-2	4	24762*
SMILES	Anthrax LF prot	BoNT-F LC inh	BoNT-A LC inh2	MazEF act	Bead autofluor
OC(c1cccnc1)c1nc(/C=C/c2ccc(C(F)(F)F)cc2)cs1 (stereo not given)	-2	2	0	.	3509
COc1ccc(NC(=O)N(C)C[C@H]2OCc3cnnn3CCCC(=O)N([C@@H](C)CO)C[C@H]2C)c(OC)c1	0	-10	0	4	3782
COc1cccc(CN(C)C(=O)c2ccc(S(=O)(=O)Nc3ccccc3C)cc2)c1OC	-4	-6	-1	-5	3661
CC(C)(C)NC(=O)C(c1ccccc1F)N(Cc1ccco1)C(=O)c1csnn1 (stereo not given)	-1	1	-1	4	16964*
O=C(/C=C/c1ccc(Br)cc1)N1CCN(Cc2ccccc2)CC1	-1	-1	0	-3	5270
CCOCCCn1c(=S)[nH]c2cc(C(=O)NCCOC)ccc2c1=O	-2	1	2	3	19971*
O=C(Nc1ccc(OC(F)(F)F)cc1)C1CC(=O)N(Cc2ccco2)C1 (stereo not given)	0	-9	-1	-1	3389
Cc1ccc2nc(C(F)(F)F)c(C#N)c(N)c2c1	-1	0	?	4	23566*
C=CCNC(=O)CCCc1ccccc1	-1	-2	0	10	23759*
O=[N+]([O-])c1nccn1CC(O)CO (stereo not given)	-6	-6	0	.	6386
CCN(CC)c1nc(C(N)=O)cc(-c2ccccc2)n1	-2	-5	0	9	4887
COc1cccc(CC2(CO)CCCN(Cc3ccc(CN4CCCCC4)s3)C2)c1 (stereo not given)	-1	-5	0	-7	3506
Cc1cc(/C=C2/SC(=S)N(c3cccc(C(F)(F)F)c3)C2=O)c(C)n1-c1cccnc1	46*	84*	53*	-9	11089
O=C(COc1ccccc1Br)NCc1ccco1	0	0	-1	-1	16469*
CC(C)NC(=O)Nc1cccc2c1O[C@H](CN(C)C(=O)NC1CCCCC1)[C@@H](C)CN([C@H](C)CO)C2=O	-6	0	0	-4	4171
CNc1nc(Oc2ccccc2C(=O)OC)nc(SC)n1	2	5	3	2	21738*
COc1ccccc1C(=O)NCCC(=O)N1CC(C)OC(C)C1 (stereo not given)	-4	2	-1	14	?
Cc1cc(C)c(NC(=O)C2CCCO2)c(C)c1 (stereo not given)	-3	8	1	0	5591
Cc1ccc(NC(=O)N/C=C/c2ccco2)cc1C	2	-2	?	11	21513*
CCOc1cc(/C=C2/SC(=S)NC2=O)ccc1OC(=O)c1ccco1	-4	-3	1	31	3426
COc1cccc(S(=O)(=O)Nc2ccc3sc(C)nc3c2)c1	-3	-3	0	7	16651*
Cc1noc(C)c1-c1ccc(C(=O)NCc2cccc(Cl)c2)c2occc12	-6	-1	0	.	3419
COc1cccc(OCCOc2c(OC)cccc2OC)c1	-1	37*	0	-5	3426
CCOn1c(=O)c(-c2cc3ccccc3o2)[n+]([O-])c2ccccc21	11	19	14	741*	4225
CCN(CC)c1ccc(-c2c(C#N)c(N)nc(OC)c2C#N)cc1	-4	2	0	75*	4464

Screening results (PubChem)
